This is one part of a sample in which hits are shown more often than they occur.
D1 mod – D1 dopamine receptor (human) allosteric modulation; HEK293 D1, CRE-luciferase, dopamine EC30 potentiation; actives deviate in either direction; B-score at 10 µM; 58,000 tested, 5.9% active; AID 641;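 active means luminescence count or its row- and column-corrected plate score outside the 99.7% band of the plate's sample wells, on either side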
EphB4 ephrin blk – antagonists of human EphB4-ephrin-B2 interaction; inhibition, % at 7 µM; EphB4 LBD / TNYL-RAW-Alexa532 peptide, fluorescence polarization; AID 720; P54760; 97,000 tested, 0.15% active;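 active means inhibition above the screen-wide mean inhibition plus 3 SD, cut at about 15% in these data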
DAT uptake mod – changed human dopamine transporter uptake under cocaine IC80; LLC-PK1 hDAT cells, [14C]-dopamine uptake with cocaine IC80; actives deviate in either direction; B-score at 10 µM; 110,000 tested, 1.3% active; AID 449768;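 active means Z score or B-score, a plate-position-corrected score, falls beyond the plate's 99.7% confidence bounds, in either direction; inactive means both scores lie inside the 99.7% bounds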
D1 mod confirm – D1 receptor (human) allosteric modulation, confirmed; shares compounds with D1 mod; HEK293 D1 CRE-luciferase, dopamine EC30 potentiation; hits give high values; luminescence at 10 µM; 2,200 tested, 88% active;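 active means luminescence in either of two replicates above the same-plate mean plus 3 SD of the low-dose dopamine control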
D1 ag no DA – D1 (human) signaling in absence of dopamine; shares compounds with D1 mod; HEK293 D1 CRE-luciferase, luminescence, no dopamine; hits give high values; luminescence at 10 µM; 1,900 tested, 0.8% active; AID 646; in the data active means luminescence above about 3900
Isoprot counter – counter-screen for D1 modulators: isoproterenol response in HEK293 cells; calls only at 10 µM; AID 647; shares compounds with D1 mod; 2,200 tested, 63% active; HEK293 D1 CRE-luciferase, isoproterenol EC30 counter-screen;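 active means luminescence in either replicate above plate mean of wells with a partly effective reference agonist dose plus 3 SD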;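 further: isoproterenol raises cAMP through native beta-adrenoceptor Gs so signal bypasses D1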
Each line names hits and unclear results; the compound was inactive in the other large screens (follow-up assays come after a bar, where shown).

CC(C)NC(=O)c1onc(CSc2ccc(Cl)cc2)c1C(=O)NC(C)C	none (no result: D1 mod, EphB4 ephrin blk)
CCOC(=O)c1c(C2COc3ccccc3O2)csc1N (stereo unspecified)	D1 mod 9.85 | D1 mod confirm 11276 | D1 ag no DA inactive | Isoprot counter active
CC1(C)CC(=O)C(C(c2ccccc2F)C2C(=O)CC(C)(C)CC2=O)C(=O)C1	none (no result: D1 mod)
CCCCn1nnc(NC(=O)c2ccc(-c3ccccc3)cc2)n1	none
CCC(C)NC(=O)c1cnn2c(C)c3c(nc12)CCCC3 (stereo unspecified)	D1 mod 7 | D1 mod confirm 11440 | D1 ag no DA inactive | Isoprot counter active
COC(=O)c1scc(C)c1N/N=C(\C)c1cc(F)c(Cl)cc1F	none (no result: D1 mod)
O=C(Nc1ccccc1N1CCOCC1)c1cnccn1	none (no result: D1 mod)
COc1ccc(CNC(=O)c2ccc(N3CCC4(CC3)CC(c3ccc(Cl)cc3)=NO4)c(N)c2)cc1	none (no result: D1 mod, EphB4 ephrin blk)
COc1ccc(CC(=O)NCc2ccc3c(c2)OCO3)cc1	none (no result: D1 mod)
c1ccc(-c2nc(NCc3cccnc3)c3ccccc3n2)cc1	none (no result: D1 mod)
Cc1ccc(CSCCNC(=O)/C=C/c2ccccc2Cl)cc1	none (no result: D1 mod)
O=C(C1CCC1)N1CCc2cc(S(=O)(=O)NCCN3CCN(c4ccccc4F)CC3)ccc21	none
O=C1[C@@H]2[C@H](C(=O)N1Cc1ccco1)[C@H]1C=C[C@@H]2C1	none (no result: D1 mod)
CC(=O)Nc1ccc(N2C(C(C)=O)=NN(c3ccccc3)C2c2cccs2)cc1 (stereo unspecified)	none (no result: D1 mod)
CCOC(=O)c1c(C)nc2sccn12	D1 mod 2.6 (no result: EphB4 ephrin blk) | D1 mod confirm 12992 | D1 ag no DA inactive | Isoprot counter inactive
COc1cc(C2=CCN(C(C)=O)CC2)ccc1OC(C)=O	none (no result: D1 mod, EphB4 ephrin blk)
c1ccc(-n2c(SCc3ccncc3)nnc2-c2ccco2)cc1	D1 mod 10 | D1 mod confirm 14488 | Isoprot counter active
COc1ccc(-c2csc(NC(C)c3nc4cc(C(=O)NCCCO)ccc4n3Cc3ccc(C)cc3)n2)cc1 (stereo unspecified)	none (no result: D1 mod, EphB4 ephrin blk)
COc1c(S(=O)(=O)N2CCCC2)ccc(Cl)c1Cl	D1 mod 5.4 | D1 mod confirm 10616 | D1 ag no DA inactive | Isoprot counter active
NC1=NC(c2ccc(Br)cc2)n2c(nc3ccccc32)N1 (stereo unspecified)	D1 mod 10 | D1 mod confirm 11596 | D1 ag no DA inactive | Isoprot counter inactive
Cn1ccnc1Sc1nc(Nc2cccc(Cl)c2)nc(N2CCOCC2)n1	D1 mod 8.4 | D1 mod confirm 15596 | D1 ag no DA inactive | Isoprot counter active
CCC(C)NS(=O)(=O)c1ccc(NC(=O)c2c(-c3ccccc3)noc2C)cc1 (stereo unspecified)	none (no result: D1 mod)
CC(C)(C)OC(=O)N1CCN(C(=O)OCC2c3ccccc3-c3ccccc32)CC1C(=O)O (stereo unspecified)	none (no result: D1 mod, EphB4 ephrin blk)
N#Cc1cn(-c2ccccc2)nc1-c1ccccc1	D1 mod 5.7 | D1 mod confirm 9992 | D1 ag no DA inactive | Isoprot counter inactive
Cc1cccc(-c2cc3nc4c(c(NCc5ccco5)n3n2)CCCC4)c1	none (no result: D1 mod)
CCOC(=O)c1cc2c(=O)n3ccccc3nc2n(CC(C)C)c1=NC(=O)c1ccco1	D1 mod 8.3 | D1 mod confirm 18960 | D1 ag no DA inactive | Isoprot counter active
COC(=O)C(C)Sc1nc(N)c(NC(=O)c2ccco2)c(=O)[nH]1 (stereo unspecified)	none (no result: D1 mod, EphB4 ephrin blk)
C=CCSc1nnc2n(-c3ccccc3OC)c(=O)c3c4c(sc3n12)CCC4	D1 mod 5.73 (no result: EphB4 ephrin blk) | D1 mod confirm 11688 | D1 ag no DA inactive | Isoprot counter inactive
O=C1CC(c2ccc3c(c2)OCO3)c2cc3c(cc2N1)OCCO3 (stereo unspecified)	D1 mod 11, DAT uptake mod -2.8 | D1 mod confirm 11940 | D1 ag no DA inactive | Isoprot counter active
COC(=O)C(NC(=O)c1ccco1)(Nc1ccc(Br)cn1)C(F)(F)F (stereo unspecified)	none
COc1ccc(C(CC(=O)N2CCN(c3ccccc3)CC2)c2c(OC)cc(OC)c3ccc(=O)oc23)cc1 (stereo unspecified)	none (no result: D1 mod, EphB4 ephrin blk)
CC1Cc2ccccc2N1C(=O)CSc1nc2cc3c(cc2cc1C#N)OCO3 (stereo unspecified)	D1 mod 5.1 | D1 mod confirm 13756 | D1 ag no DA inactive | Isoprot counter active
